Holding throughout (assay): DAPPL (digital affinity profiling via proximity ligation, sequencing); 10 mM Tris-HCl pH 7.5, 50 mM NaCl, 1 mM DTT, 4% glycerol, room temperature, 30 min; GST-TFs on glutathione beads, 16-mer random dsDNA library, 0.1% formaldehyde crosslink after washing; high values mean tight binding
Holding throughout (conditions): protein: recombinant; tags: N-terminal GST; dsDNA, one strand shown

The target of experiment [1] is T1, ERF (Homo sapiens, UniProt P50548 1-548).
T1 sequence: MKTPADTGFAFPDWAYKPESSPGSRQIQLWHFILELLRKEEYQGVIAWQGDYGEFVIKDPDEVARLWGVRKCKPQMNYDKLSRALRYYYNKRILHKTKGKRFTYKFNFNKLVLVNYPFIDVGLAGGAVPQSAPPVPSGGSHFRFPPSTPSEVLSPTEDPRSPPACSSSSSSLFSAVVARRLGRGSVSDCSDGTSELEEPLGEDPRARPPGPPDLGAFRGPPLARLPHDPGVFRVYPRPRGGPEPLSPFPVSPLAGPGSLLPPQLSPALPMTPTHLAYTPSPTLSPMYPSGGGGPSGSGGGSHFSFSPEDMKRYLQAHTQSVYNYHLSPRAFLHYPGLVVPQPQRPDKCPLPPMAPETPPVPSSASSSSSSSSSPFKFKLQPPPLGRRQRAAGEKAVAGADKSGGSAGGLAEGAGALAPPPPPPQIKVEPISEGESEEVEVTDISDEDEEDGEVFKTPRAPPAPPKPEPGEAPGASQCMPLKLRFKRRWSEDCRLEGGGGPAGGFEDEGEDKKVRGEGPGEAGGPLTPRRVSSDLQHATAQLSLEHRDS
Put shortly: (§1)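 Yeast served to express human transcription factors as GST fusions, which were then captured on glutathione beads and labelled with DNA barcodes. Pooled with a tag-only sample, they were incubated with 200 nmole of a 16-mer random double-stranded DNA library for 30 min at room temperature in Tris/NaCl/DTT/glycerol buffer, washed, crosslinked with 0.1% formaldehyde, ligated by proximity, amplified by PCR and sequenced. Dividing each hexamer's read frequency for a factor by its frequency for the tag-only sample gives the binding signal.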

For experiment [2], the target named is T2, ETV3L (Homo sapiens, UniProt Q6ZN32 1-361).
T2 sequence: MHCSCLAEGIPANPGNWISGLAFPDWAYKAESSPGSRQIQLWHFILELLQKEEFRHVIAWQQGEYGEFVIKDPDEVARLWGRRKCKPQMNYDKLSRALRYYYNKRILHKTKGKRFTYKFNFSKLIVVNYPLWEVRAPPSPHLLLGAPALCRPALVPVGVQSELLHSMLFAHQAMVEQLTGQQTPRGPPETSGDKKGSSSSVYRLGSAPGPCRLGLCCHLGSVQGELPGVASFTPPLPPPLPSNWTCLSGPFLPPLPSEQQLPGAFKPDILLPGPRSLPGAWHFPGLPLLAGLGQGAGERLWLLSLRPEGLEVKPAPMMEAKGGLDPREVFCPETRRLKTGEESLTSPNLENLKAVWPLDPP
Put shortly: as §1

Experiment [3] deals with T3, ETS2 (Homo sapiens, UniProt P15036 1-469).
T3 sequence: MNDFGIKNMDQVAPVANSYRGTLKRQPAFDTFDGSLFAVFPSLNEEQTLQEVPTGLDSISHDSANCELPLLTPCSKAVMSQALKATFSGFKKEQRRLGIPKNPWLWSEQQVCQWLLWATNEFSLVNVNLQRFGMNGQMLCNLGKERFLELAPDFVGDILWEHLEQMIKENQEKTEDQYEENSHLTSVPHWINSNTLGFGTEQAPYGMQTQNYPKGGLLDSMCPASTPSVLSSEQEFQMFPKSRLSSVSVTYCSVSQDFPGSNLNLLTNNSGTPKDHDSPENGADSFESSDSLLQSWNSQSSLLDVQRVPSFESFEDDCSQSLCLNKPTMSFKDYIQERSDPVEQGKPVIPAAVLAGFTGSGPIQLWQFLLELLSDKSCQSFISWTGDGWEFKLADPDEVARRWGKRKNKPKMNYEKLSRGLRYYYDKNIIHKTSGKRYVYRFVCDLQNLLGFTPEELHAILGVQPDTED
Put shortly: as §1

Experiment [4] deals with T4, SPDEF (Homo sapiens, UniProt O95238 1-335).
T4 sequence: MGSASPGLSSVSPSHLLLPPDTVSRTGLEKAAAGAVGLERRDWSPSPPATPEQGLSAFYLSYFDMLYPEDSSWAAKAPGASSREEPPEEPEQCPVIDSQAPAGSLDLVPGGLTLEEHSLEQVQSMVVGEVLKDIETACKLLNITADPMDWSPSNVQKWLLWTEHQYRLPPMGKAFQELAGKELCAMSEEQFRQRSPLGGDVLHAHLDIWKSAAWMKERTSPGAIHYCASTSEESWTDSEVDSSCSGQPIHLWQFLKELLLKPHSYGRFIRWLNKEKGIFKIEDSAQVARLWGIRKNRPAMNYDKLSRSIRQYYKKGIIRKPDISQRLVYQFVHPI
In a few lines:
as §1

Experiment [5] deals with T5, ETV7 (Homo sapiens, UniProt Q9Y603 1-341).
T5 sequence: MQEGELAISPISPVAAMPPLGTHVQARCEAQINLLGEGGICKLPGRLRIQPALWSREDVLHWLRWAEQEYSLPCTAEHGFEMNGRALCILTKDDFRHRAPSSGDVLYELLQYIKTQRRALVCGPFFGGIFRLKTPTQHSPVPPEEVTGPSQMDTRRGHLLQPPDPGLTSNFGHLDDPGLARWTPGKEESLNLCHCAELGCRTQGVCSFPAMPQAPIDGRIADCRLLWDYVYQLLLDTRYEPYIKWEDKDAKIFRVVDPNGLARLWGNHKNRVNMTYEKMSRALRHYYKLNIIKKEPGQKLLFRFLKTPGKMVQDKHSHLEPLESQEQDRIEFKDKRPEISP
Put shortly:
as §1

Experiment [6] concerns the target T6, ELF5 (Homo sapiens, UniProt Q9UKW6-2 1-255).
T6 sequence: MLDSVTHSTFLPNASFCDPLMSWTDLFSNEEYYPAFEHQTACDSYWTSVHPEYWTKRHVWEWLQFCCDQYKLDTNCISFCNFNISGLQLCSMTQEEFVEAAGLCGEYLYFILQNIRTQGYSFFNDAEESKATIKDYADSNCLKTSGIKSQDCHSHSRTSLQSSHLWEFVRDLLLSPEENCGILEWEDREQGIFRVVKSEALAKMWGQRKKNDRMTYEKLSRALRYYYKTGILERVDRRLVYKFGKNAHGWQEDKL
In a few lines:
as §1

Experiment [7] addresses T7, ETV3 (Homo sapiens, UniProt P41162-2 1-143).
T7 sequence: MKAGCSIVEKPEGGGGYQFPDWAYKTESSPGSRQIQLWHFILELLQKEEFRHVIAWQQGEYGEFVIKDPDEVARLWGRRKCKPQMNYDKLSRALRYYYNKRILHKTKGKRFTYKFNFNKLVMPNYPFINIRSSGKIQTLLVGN
Put shortly: as §1

The target of experiment [8] is ETV6 (Homo sapiens, UniProt P41212 1-452). In a few lines:
as §1

ETV6, sequence (P41212 whole entry): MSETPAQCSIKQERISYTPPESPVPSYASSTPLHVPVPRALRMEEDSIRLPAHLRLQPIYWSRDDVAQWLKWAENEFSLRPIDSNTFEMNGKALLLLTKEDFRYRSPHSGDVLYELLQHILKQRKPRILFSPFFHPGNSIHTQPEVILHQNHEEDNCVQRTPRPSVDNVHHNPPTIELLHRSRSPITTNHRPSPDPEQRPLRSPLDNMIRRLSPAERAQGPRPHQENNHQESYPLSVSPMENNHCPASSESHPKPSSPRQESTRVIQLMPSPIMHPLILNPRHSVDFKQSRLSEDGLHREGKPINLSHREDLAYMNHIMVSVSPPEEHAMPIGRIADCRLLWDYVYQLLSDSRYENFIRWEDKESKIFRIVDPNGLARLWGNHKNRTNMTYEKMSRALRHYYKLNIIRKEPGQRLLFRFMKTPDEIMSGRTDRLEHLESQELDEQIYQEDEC

Consider ATGTCC, for which the binding signal in experiment [1] is 1.36 fold enrichment (6-mer frequency, TF over GST control); in experiment [2] it was 1.7 fold enrichment (6-mer frequency, TF over GST control); in experiment [3], 1.58 fold enrichment (6-mer frequency, TF over GST control); in experiment [4] it was 2.05 fold enrichment (6-mer frequency, TF over GST control); in experiment [5], 1.71 fold enrichment (6-mer frequency, TF over GST control); in experiment [6], 1.65 fold enrichment (6-mer frequency, TF over GST control). For the same sequence, the binding signal is 1.8 fold enrichment (6-mer frequency, TF over GST control) in experiment [7] and 1.57 fold enrichment (6-mer frequency, TF over GST control) in experiment [8].
In the case of TCCCTG, the binding signal was 1.29 fold enrichment (6-mer frequency, TF over GST control) in experiment [1]; 1.28 fold enrichment (6-mer frequency, TF over GST control) in experiment [2]; 1.21 fold enrichment (6-mer frequency, TF over GST control) in experiment [3]; 1.19 fold enrichment (6-mer frequency, TF over GST control) in experiment [4]; 1.23 fold enrichment (6-mer frequency, TF over GST control) in experiment [5]; 1.38 fold enrichment (6-mer frequency, TF over GST control) in experiment [6]. Moreover, the binding signal in experiment [7] was 1.26 fold enrichment (6-mer frequency, TF over GST control); in experiment [8], 1.31 fold enrichment (6-mer frequency, TF over GST control).
As to GAAACT, the binding signal is 1.03 fold enrichment (6-mer frequency, TF over GST control) in experiment [1]; 1.22 fold enrichment (6-mer frequency, TF over GST control) in experiment [2]; 1.22 fold enrichment (6-mer frequency, TF over GST control) in experiment [3]; 1.13 fold enrichment (6-mer frequency, TF over GST control) in experiment [4]; 1.31 fold enrichment (6-mer frequency, TF over GST control) in experiment [5]; 1.28 fold enrichment (6-mer frequency, TF over GST control) in experiment [6]. For the same sequence, the binding signal was 1.16 fold enrichment (6-mer frequency, TF over GST control) in experiment [7] and 1.2 fold enrichment (6-mer frequency, TF over GST control) in experiment [8].
For the sequence TGACGA, the binding signal was 1.14 fold enrichment (6-mer frequency, TF over GST control) in experiment [1]; 1.07 fold enrichment (6-mer frequency, TF over GST control) in experiment [2]; 1.17 fold enrichment (6-mer frequency, TF over GST control) in experiment [3]; 1 fold enrichment (6-mer frequency, TF over GST control) in experiment [4]; 1.11 fold enrichment (6-mer frequency, TF over GST control) in experiment [5]; 1.04 fold enrichment (6-mer frequency, TF over GST control) in experiment [6]. Moreover, the binding signal in experiment [7] was 1.09 fold enrichment (6-mer frequency, TF over GST control); in experiment [8] it was 1.16 fold enrichment (6-mer frequency, TF over GST control).
For the sequence GCACTC, the binding signal in experiment [1] is 1.39 fold enrichment (6-mer frequency, TF over GST control); in experiment [2], 1.33 fold enrichment (6-mer frequency, TF over GST control); in experiment [3], 1.23 fold enrichment (6-mer frequency, TF over GST control); in experiment [4], 1.22 fold enrichment (6-mer frequency, TF over GST control); in experiment [5], 1.28 fold enrichment (6-mer frequency, TF over GST control); in experiment [6], 1.27 fold enrichment (6-mer frequency, TF over GST control). The binding signal in experiment [7] was 1.28 fold enrichment (6-mer frequency, TF over GST control); in experiment [8], 1.34 fold enrichment (6-mer frequency, TF over GST control).
For CCTTCG, the binding signal in experiment [1] is 1.36 fold enrichment (6-mer frequency, TF over GST control); in experiment [2], 1.36 fold enrichment (6-mer frequency, TF over GST control); in experiment [3] it was 1.3 fold enrichment (6-mer frequency, TF over GST control); in experiment [4], 1.33 fold enrichment (6-mer frequency, TF over GST control); in experiment [5], 1.38 fold enrichment (6-mer frequency, TF over GST control); in experiment [6] it was 1.24 fold enrichment (6-mer frequency, TF over GST control). The binding signal in experiment [7] is 1.12 fold enrichment (6-mer frequency, TF over GST control); in experiment [8], 1.31 fold enrichment (6-mer frequency, TF over GST control).
On to ACCGTC, for which the binding signal in experiment [1] is 1.25 fold enrichment (6-mer frequency, TF over GST control); in experiment [2], 1.23 fold enrichment (6-mer frequency, TF over GST control); in experiment [3] it was 1.28 fold enrichment (6-mer frequency, TF over GST control); in experiment [4] it was 1.35 fold enrichment (6-mer frequency, TF over GST control); in experiment [5], 1.09 fold enrichment (6-mer frequency, TF over GST control); in experiment [6], 1.08 fold enrichment (6-mer frequency, TF over GST control). In addition, the binding signal in experiment [7] was 1.2 fold enrichment (6-mer frequency, TF over GST control); in experiment [8], 1.21 fold enrichment (6-mer frequency, TF over GST control).
For TATACT, the binding signal is 1.3 fold enrichment (6-mer frequency, TF over GST control) in experiment [1]; 1.29 fold enrichment (6-mer frequency, TF over GST control) in experiment [2]; 1.38 fold enrichment (6-mer frequency, TF over GST control) in experiment [3]; 1.52 fold enrichment (6-mer frequency, TF over GST control) in experiment [4]; 1.31 fold enrichment (6-mer frequency, TF over GST control) in experiment [5]; 1.34 fold enrichment (6-mer frequency, TF over GST control) in experiment [6]. In addition, the binding signal in experiment [7] is 1.34 fold enrichment (6-mer frequency, TF over GST control); in experiment [8], 1.45 fold enrichment (6-mer frequency, TF over GST control).

For the origin of these results see paper PMC7862700, “An all-to-all approach to the identification of sequence-specific readers for epigenetic DNA modifications on cytosine”.
